Screens: PubChem, several laboratories
sEH activator: soluble epoxide hydrolase activators, primary screen, biochemical, human sEH | Bifunctional epoxide hydrolase 2 (Homo sapiens), P34913 | purified human sEH enzymatic activity, activator screen | activation, % at 2 µM | 91,000 compounds, 0.04% hits | AID 717, 2007; in the data active means activation above about 37%
Target sequence (P34913 whole entry, looked up): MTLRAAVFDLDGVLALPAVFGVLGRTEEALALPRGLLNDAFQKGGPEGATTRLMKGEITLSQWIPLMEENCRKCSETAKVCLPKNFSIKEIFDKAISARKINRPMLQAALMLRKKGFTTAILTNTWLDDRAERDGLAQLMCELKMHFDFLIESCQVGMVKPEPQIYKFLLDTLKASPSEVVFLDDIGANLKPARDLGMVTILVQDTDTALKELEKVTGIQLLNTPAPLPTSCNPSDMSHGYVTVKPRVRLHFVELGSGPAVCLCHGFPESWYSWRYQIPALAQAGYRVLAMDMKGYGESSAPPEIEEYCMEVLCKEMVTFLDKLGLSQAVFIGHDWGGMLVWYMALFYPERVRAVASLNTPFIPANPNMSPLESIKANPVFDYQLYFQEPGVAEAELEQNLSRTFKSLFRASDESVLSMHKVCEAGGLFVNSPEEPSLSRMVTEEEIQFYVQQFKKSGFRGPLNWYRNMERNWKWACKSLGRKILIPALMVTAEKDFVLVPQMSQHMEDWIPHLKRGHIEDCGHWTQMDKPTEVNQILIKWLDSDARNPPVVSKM
MRP-1 activ: H69AR viability gain despite doxorubicin, primary screen, MRP-1 activator project, H69AR cells, CellTiter-Glo | viability rescue | 140,000 compounds, 0.61% hits | viability increase, % at 10 µM;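 active means viability gain under doxorubicin at or above a set limit, the compound median plus 3 SD, cut at about 4.7% in these data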;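 further: MRP-1 overexpressing cells given doxorubicin 25 µM after compound pretreatment; 18-22 h compound pretreatment then 72 h with doxorubicin before readout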
sEH inh: soluble epoxide hydrolase inhibitors, primary screen, biochemical, human sEH. recombinant human sEH enzymatic activity assay. inhibition, % at 2 µM. 91,000 compounds, 0.34% hits. AID 707, 2007; in the data active means inhibition above about 80%
MRP resist rev: reversal of MRP1-mediated doxorubicin resistance, primary screen, H69AR cells, doxorubicin co-treatment. 85,000 compounds, 0.04% hits. differential viability (reversal), % at 10 µM. AID 602, 2007. H69AR cells + 2 uM doxorubicin, CellTiter-Glo, 72 h;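 active means viability drop by adding the cancer drug above about 55%, with treated viability meeting a 40% cutoff, limit read from the data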;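 further: larger differential means the compound sensitizes cells more to doxorubicin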
Numbers stand for hits; - = inactive; . = no result given. Sampled rows, rich in hits. Any-hit rate of the full collection: about 0.76%.

SMILES	sEH activator	MRP-1 activ	sEH inh	MRP resist rev
CCOC(=O)n1n[n+]([O-])c2ccccc21	.	-	.	.
CC(C)c1nc2sc3c(=O)n(N)cnc3c2c2c1COC(C)(C)C2	.	-	.	.
O=C(C1CCCN(CCCc2ccccc2)C1)N1CCCCCC1 (stereo unspecified)	.	-	.	.
Cc1ccc(NC(=O)NC2CCN(S(=O)(=O)c3ccc(F)cc3)CC2)cc1	-	-	84.8	-
Cc1ccc(C(=O)NNC(=O)c2ccc(SCC3CCCO3)c([N+](=O)[O-])c2)cc1 (stereo unspecified)	-	8.2	-	-
Cc1ccc(C=Nc2ccccc2C(N)=O)o1	.	-	.	.
O=C(Nc1ccc(O)cc1)C1CCCO1 (stereo unspecified)	-	27.8	-	-
Cc1ccc(C(=O)c2c[nH]c3c(F)cc(F)cc3c2=O)cc1	.	-	.	.
Cc1ccc(C(=O)Nc2ccccc2C(=O)N2CCOCC2)cc1[N+](=O)[O-]	.	-	.	.
CC(=O)N1C(=O)CC(C)N(C(C)=O)c2ccc([N+](=O)[O-])cc21 (stereo unspecified)	.	-	.	.
O=[N+]([O-])c1ccc(N/N=C/c2ccc[nH]2)cc1	.	-	.	.
O=C(NCc1ccccn1)C1CC(c2ccc(Cl)c(Cl)c2)=NO1 (stereo unspecified)	-	-	-	-
COc1ccc(N2CCC(CNC(=O)Nc3cccc(OC)c3)C2)cc1 (stereo unspecified)	-	-	85.8	-
Cc1ccc(C(=O)CSc2nnc(COc3cccc(C)c3)o2)cc1	-	-	-	92
O=C(Nc1ccc(C(F)(F)F)cc1)c1cc(S(=O)(=O)NCC2COc3ccccc3O2)ccc1F (stereo unspecified)	.	-	.	.
C/C(=N\Nc1cc(Cl)nc(C)n1)c1ccc(C)cc1	52	.	-	.
CCOc1ccc(N2C(=O)/C(=C\c3ccccc3OC)S(=O)(=O)C2c2cccc([N+](=O)[O-])c2)cc1 (stereo unspecified)	.	-	.	.
COc1ccc2c(c1)CCc1sc(NC(=O)c3ccc(C)cc3)nc1-2	-	4.9	-	-
CC(=O)c1ccc(N2CCN(c3ccc(C(F)(F)F)cn3)CC2)cc1	.	7.8	.	.
O=C(O)c1ccc(-n2nnnc2SCc2ccccc2)cc1	-	-	-	83
O=C(C1CCN(Cc2ccc(F)cc2)CC1)N(CCc1ccccc1)Cc1ccccc1	.	-	.	.
N/C(Cc1cccs1)=N\OC(=O)COc1ccc(Br)cc1	-	5.3	-	-
CCN(CC(=O)NC(C)C)C(=O)c1ccc(S(=O)(=O)N(C)c2ccccc2OC)cc1	-	-	-	-
Cc1ccc(SCCC(=O)NCCSCc2ccccc2C)cc1	-	-	83.1	.
CCCCC(=O)Nc1ccc2oc(-c3ccncc3)nc2c1	-	-	-	-
SMILES	sEH activator	MRP-1 activ	sEH inh	MRP resist rev
CCN(CCNC(=O)C1CCN(Cc2nc(-c3ccc(Cl)cc3)oc2C)CC1)c1ccccc1	-	-	84	-
CC(C)Oc1ccc(Br)cc1/C=N\NC(N)=S	.	-	.	.
O=C(CCCOc1ccc(Cl)cc1Cl)N/N=C\C1CCCCC1	-	-	98.6	.
O=C(CN1CCOc2ccccc21)NC1CCCCCCC1	-	.	86	-
COC(=O)c1cc2c(s1)-c1ccccc1OC2	44.5	-	-	-
Cc1ccc2c(C)nc(/N=C(\N)NC(=O)N3c4ccccc4Sc4ccccc43)nc2c1	.	10.6	.	.
Cc1ccc(C=Nc2ccc(N(C)C)cc2)o1	-	-	-	64.8
COc1ccc(N2C(S)=C(C#N)C(=O)NC2c2ccco2)cc1 (stereo unspecified)	.	16	.	.
N=c1oc2ccccc2cc1-c1nc(-c2ccc(Cl)cc2)cs1	.	-	.	.
CCCCCCC(=O)Nc1ccc(C(=O)N/N=C/c2cccnc2)cc1	-	9.9	-	.
COc1ccc(NC(=O)c2oc3ccccc3c2NC(=O)c2ccc3c(c2)OCO3)cc1	-	8.4	-	.
COCCN1CCn2c(nc3cc(NC(=O)NC4CCCCC4)ccc32)C1	-	-	-	-
CCC(=O)Nc1ccc(N2CCN(C(=O)c3ccccc3C)CC2)cc1	-	-	-	-
Cc1occc1C(=O)NNC(=O)Nc1ccc(Cl)c(Cl)c1	.	4.9	.	.
COC(=O)[C@@H](NC(=O)NCc1ccccc1F)C(C)C	-	-	-	-
COc1ccc2nc(/N=C(\N)NC(=O)N3c4ccccc4Sc4ccccc43)nc(C)c2c1	.	-	.	.
O=C(c1cc2c(s1)-c1ccccc1OC2)N1CCc2ccccc2C1	.	-	.	.
Cc1noc(C)c1COc1ccc(C(=O)OCC(=O)NCc2ccccc2Cl)cc1	.	-	.	.
Cc1nn(-c2ccc(F)cc2)c(Cl)c1/C=C1\C(=O)Nc2ccccc21	.	-	.	.
COc1ccc(C(C)=O)cc1CSc1nnc(Nc2ccccc2C)s1	.	6.0	.	.
O=C(CSc1nc2cc(Cl)ccc2s1)Nc1cccc(S(=O)(=O)N2CCOCC2)c1	.	-	.	.
Cc1ccccc1-c1nc(CN2CCC(C(=O)NCCC3=CCCCC3)CC2)c(C)o1	-	-	93	-
Cc1ccc(S(=O)(=O)N2CCC(C(=O)OCc3ccc([N+](=O)[O-])cc3)CC2)cc1	.	-	.	.
Cc1ccc(C(=O)CSc2nnc(COc3cccc4cccnc34)o2)cc1	-	-	-	-
COc1ccccc1NC(=O)CSCc1nc2ccccc2[nH]1	.	-	.	.
SMILES	sEH activator	MRP-1 activ	sEH inh	MRP resist rev
COc1cccc(OCc2nnc(SCC(=O)N3c4ccccc4Sc4ccc(Cl)cc43)o2)c1	.	-	.	.
COc1ccc2ncc(OC(C)=O)cc2c1	.	-	.	.
O=C(Nc1nnc(-c2cccs2)o1)c1cc(-c2ccccc2)nc2ccccc12	.	-	.	.
Cc1noc(C)c1COc1cccc(C(=O)NCc2ccccc2Cl)c1	-	-	86	-
CCc1ccc(-c2nc(CN3CCC(C(=O)NCCN(CC)c4ccccc4)CC3)c(C)o2)cc1	-	-	-	-
CCOC(=O)c1oc2ccccc2c1NC(=O)c1ccc2c(c1)OCO2	-	-	-	-
O=C(Nc1cccnc1)C1CC(c2ccc(Cl)c(Cl)c2)=NO1 (stereo unspecified)	-	6.0	-	-
COC(=O)[C@@H](NC(=O)NCc1ccccc1Cl)C(C)C	-	-	89.1	-
CC(Cc1cccs1)NC(=O)Nc1cccc(Cl)c1 (stereo unspecified)	-	-	84.2	-
COc1cc(/C=N/NC(=S)Nc2cccc(C(=O)O)c2)cc(OC)c1OC	.	4.8	.	.
CC(N)(Cc1ccc(O)cc1)C(=O)O (stereo unspecified)	.	.	.	-
c1ccc(Cn2c(-c3ccco3)nc3nc4ccccc4nc32)cc1	37.9	-	-	-
O=C(NCCC1=CCCCC1)c1ccc(F)c(S(=O)(=O)N2CCOCC2)c1	-	-	97	-
Cc1ccnc(NC(=O)COc2ccc3oc4c(c3c2)CCCC4)c1	-	5.2	-	.
